Results on 45 molecules are retold here after PubChem BioAssay AID1851 (National Center for Advancing Translational Sciences (NCATS), 2009).

Among all 16,000 compounds or so, about 4,000 (25%) were called active. About 26% were inconclusive and are not listed. The list is a sample of the results. A number with no mark means an inactive call. Calls follow the shape of the dose curve; as a rule, active = well fitted curve in the direction sought with a large enough effect; inconclusive = small, poorly fitted or top-dose-only effect, or effect the other way; inactive = no such curve, though single readings can be large or run the other way.

What is called AC50 is the midpoint of the concentration-response curve, whichever way the signal moves.
% is scaled to controls: 0 for no effect and ±100 for the full control effect.

This assay deals with Cytochrome P450 2C9 (Homo sapiens) (UniProt P11712). The experiment in a line: Cytochrome panel assay with activity outcomes. The following applies: recombinant CYP, pro-luciferin dealkylation, luminescence, p450-cyp2c9; series mostly up to 57.1 µM; activity, negative = inhibition: at the top concentration.
Chain of Cytochrome P450 2C9 (Homo sapiens) (P11712 whole entry, looked up): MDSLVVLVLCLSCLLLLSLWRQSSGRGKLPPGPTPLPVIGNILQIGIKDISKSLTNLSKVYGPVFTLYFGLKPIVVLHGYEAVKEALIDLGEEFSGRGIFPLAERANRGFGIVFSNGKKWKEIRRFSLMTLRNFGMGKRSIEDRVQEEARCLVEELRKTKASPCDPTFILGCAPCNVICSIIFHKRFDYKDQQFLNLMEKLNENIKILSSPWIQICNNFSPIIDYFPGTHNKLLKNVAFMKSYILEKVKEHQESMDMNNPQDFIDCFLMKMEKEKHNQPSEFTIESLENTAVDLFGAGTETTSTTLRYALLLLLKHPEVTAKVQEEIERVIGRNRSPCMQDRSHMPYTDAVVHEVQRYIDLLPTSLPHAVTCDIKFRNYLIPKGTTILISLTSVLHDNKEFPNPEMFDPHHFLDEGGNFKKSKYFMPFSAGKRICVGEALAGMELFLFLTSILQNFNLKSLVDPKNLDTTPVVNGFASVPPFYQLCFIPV
In the case of `O=C(N/N=C/c1ccco1)/C(=C/c1cccc([N+](=O)[O-])c1)NC(=O)c1ccccc1`, the “activity, negative = inhibition” value is -23.4%. `O=C1N=C(N2CCC(Cc3ccccc3)CC2)S/C1=C/c1cn[nH]c1-c1ccccc1`: the AC50 is 0.447 µM (active). On the same count and under the same terms, the same measure for `CC(NC(=O)CCSc1nc(-c2ccc3c(c2)OCO3)cc(C(F)(F)F)n1)c1ccccc1` (stereo not given): 2 µM (active). As to `CC[C@H](c1ccc(O)cc1)[C@@H](CC)c1ccc(O)cc1`, the AC50 is 5.01 µM (active). Consider `CN(C)CCCN1c2ccccc2C(C)(C)c2ccccc21`, for which the “activity, negative = inhibition” value is -4.58% [at 11.4 µM]. On the same count and under the same terms, with `COc1ccc(C2=NOC(C(=O)NCCN3CCOCC3)C2)cc1` (stereo not given) the figure was -10.2%. As for `c1ccc(CN2CC[C@@H](CNc3ncnc4ccccc34)C2)cc1`, the activity, negative = inhibition was 22.2% [at 11.4 µM]. The same measure, in the same setting: with `COc1cccc([C@H]2Oc3ccc(OC)cc3/C(=N\O[C@@H]3O[C@H](COC(C)=O)[C@H](OC(C)=O)[C@H](OC(C)=O)[C@H]3OC(C)=O)[C@@H]2O)c1` the figure was -12.6% [at 11.4 µM]; with `O=C(O)c1ccc(C(=O)O)c(C(=O)O)c1.[NH-][C@@H]1CCCC[C@@H]1[NH-].[Pt]`, 0.225% [at 11.4 µM].

Turning to `O=C(NCc1cccnc1)c1sc2cc(Cl)ccc2c1Cl`, the AC50 was 10 µM (active). Take `N=c1n(-c2ccccc2)c(O)cc(=O)n1-c1ccccc1`: the “activity, negative = inhibition” value is -18.2%.

Consider `Cc1cccc(N(CC(=O)NC2CCCC2)C(=O)c2cc3cc4cccc(C)c4nc3s2)c1C`, for which the AC50 was 0.794 µM (active). Consider `c1c[nH]c(CN2CCOCC2)n1`, for which the activity, negative = inhibition is -9.4% [at 11.4 µM].

Take `COC(=O)c1c(C)nc2ccccc2c1C(=O)O`: the “activity, negative = inhibition” value was -8.6%. Turning to `CCCCOc1ccccc1C1CC(=O)NC2=C1C(=O)CCC2` (stereo not given), the AC50 was 17.8 µM (active).

Consider `CCCOc1ccc(C(=O)OCCN(CC)CC)cc1N`, for which the activity, negative = inhibition is 16.1% [at 25.6 µM]. Regarding `Cc1nc2ncnn2c(C)c1CCC(=O)Nc1ccc(S(=O)(=O)N2CCCCCC2)cc1`, the AC50 is 3.16 µM (active). In the case of `CN(C)C[C@H]1CCC[C@@H](CN(C)C)C1=O`, the activity, negative = inhibition is 1.9% [at 11.4 µM]. As to `Cc1cc2c(nc1C)CCCN2CC(O)CN1CCCc2nc(C)c(C)cc21`, the activity, negative = inhibition was -10.8% [at 11.4 µM]. Same read-out and setting: with `CC(C)CCNC1=NCCCCC1` the figure was 3.84%; with `CC(=O)NC(Cc1ccc(F)cc1)C(=O)O` (stereo not given), 7.48%. `CCCN[C@@H](C)C(=O)Nc1ccccc1C`: the AC50 result is “inactive”. For the molecule `CC/C(=N/Nc1ccccc1)c1cnnc(SC)n1`, the AC50 is 0.891 µM (active). For `O=C(NCCCN1CCN(c2ccccc2F)CC1)C1CCC(=O)N1C1CCCCC1` (stereo not given), the “activity, negative = inhibition” value was -1.7%. Regarding `C=CCn1c(C)c(C(C)=O)c(N2CCN(c3ccccc3)CC2)nc1=S`, the AC50 was 12.6 µM (active). Regarding `CNCC[C@H](Oc1ccccc1C)c1ccccc1`, the “activity, negative = inhibition” value was -19.6%.

On to `CCCN1C(=O)C2(/C(=C(\O)c3ccc4c(c3)OCCO4)C(=O)C(=O)N2CCCOC)c2ccccc21` (stereo not given), for which the “activity, negative = inhibition” value was -25%.

For the molecule `CCOc1ccccc1NC(=O)CSc1nnc(-c2cnccn2)n1C`, the “activity, negative = inhibition” value is -16%. For `O=C1C2C3C=CC(C3)C2C(=O)N1/N=C/c1cn(Cc2ccc(F)cc2)c2ccccc12` (stereo not given), the “activity, negative = inhibition” value is -27.4%.

For the molecule `CN(C)c1ccc(-c2nc(NC3CCNCC3)c3ccccc3n2)cc1`, the activity, negative = inhibition was 12.7% [at 2.29 µM].

For `O=C1CN(C(=O)c2ccc(Br)o2)C(c2ccc(F)cc2)c2cc(Cl)ccc2N1` (stereo not given), the AC50 was 6.31 µM (active). With `O=C(Cn1cc(C(=O)c2ccco2)c2ccccc21)NCc1ccco1`, the AC50 was 14.1 µM (active). On to `CCC(=O)Nc1c2c(nc3c1CCC3)CCCC2`, for which the “activity, negative = inhibition” value was -14.1%.

Take `Cc1ccc(-c2nnc(C)c(N3CC(C)OC(C)C3)n2)cc1` (stereo not given): the half-maximal activity concentration (AC50) was 17.8 µM (active). Still for that read-out and setting: with `O=[N+]([O-])c1ccc(S(=O)(=O)Cc2ccccc2)c2nonc12` the figure was 0.316 µM (active). Regarding `NCC[C@H](N)C(=O)O`, the activity, negative = inhibition is 0.553% [at 11.4 µM]. Turning to `CN1CCN(c2nc(-c3ccoc3)nc3ccccc23)CC1`, the activity, negative = inhibition is 6.78% [at 2.29 µM]. As for `Cc1ccc(NC(=O)Nc2ncccc2C)cc1`, the AC50 is 28.2 µM (active). With `COC(=O)N1CCC2(CC1)CCN(c1cccc(-c3ccccc3)c1)CC2`, the “activity, negative = inhibition” value was 10.7%.

Take `CCC/C=C(\CCC)C(NS(C)(=O)=O)c1ccccc1` (stereo not given): the “activity, negative = inhibition” value was -21.6%. Still for that read-out and setting: with `COC(=O)c1cc(=O)[nH]c(=O)[nH]1` the figure was 3.6% [at 11.4 µM].

On to `CN(C)c1ccnc(-c2ccccc2C(F)(F)F)n1`, for which the activity, negative = inhibition was 10.1% [at 2.29 µM].

For `Cc1ccc(CN(C(=O)c2cc3ccccc3oc2=O)C2CCS(=O)(=O)C2)cc1` (stereo not given), the AC50 was 11.2 µM (active). As to `Cn1cc(-c2nc3cncnc3n(-c3ccccc3)c2=O)c2ccccc21`, the “activity, negative = inhibition” value is -9.34%. Regarding `O=[N+]([O-])c1ccc2nc(-c3ccccc3)n(OCc3ccc(Cl)cc3)c2c1`, the AC50 was 4.47 µM (active).
